PubChem BioAssay (NCI)
The panel holds about 83,000 compounds, 20% with a hit somewhere; the sample as a whole holds those more often.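 Note: values are percent growth. 100 is the growth of untreated cells, values between 100 and 0 indicate rising inhibition; between -100 and 0 indicates cell death.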 The source made the active and inactive calls. The calls were made as follows: active = growth percent below 10; inactive = the rest.

Key:
Experiment in all cases: NCI-60 one-dose screen, 48 h (100 = growth as untreated, 0 = no growth, -100 = all killed)
Details in all cases: 10 µM unless noted
SK-MEL-2 melanoma = system: SK-MEL-2 melanoma
EKVX NSCLC = system: EKVX NSCLC
SN12C renal = system: SN12C renal
UO-31 renal = system: UO-31 renal
TK-10 renal = system: TK-10 renal
ACHN renal = system: ACHN renal
CAKI-1 renal = system: CAKI-1 renal
A498 renal = system: A498 renal
CCRF-CEM leukemia = system: CCRF-CEM leukemia
MOLT-4 leukemia = system: MOLT-4 leukemia

Measured: growth

ClCc1cccc2c(CCl)cccc12
inactive: SK-MEL-2 melanoma 84.3% | EKVX NSCLC 82.2% | SN12C renal 64.5% | UO-31 renal 60.4% | TK-10 renal 86.8% | ACHN renal 31.5% | CAKI-1 renal 15.2% | A498 renal 107% | CCRF-CEM leukemia 29.8% | MOLT-4 leukemia 27.7%

CCCOCc1cn[nH]n1
inactive: SK-MEL-2 melanoma 104% | EKVX NSCLC 103% | SN12C renal 105% | UO-31 renal 91.6% | TK-10 renal 102% | ACHN renal 110% | CAKI-1 renal 104% | A498 renal 100% | CCRF-CEM leukemia 109% | MOLT-4 leukemia 106%

CC(=O)CSc1ncnc2nc[nH]c12
inactive: SK-MEL-2 melanoma 95% | EKVX NSCLC 95.4% | SN12C renal 96.9% | UO-31 renal 88.1% | TK-10 renal 88.8% | ACHN renal 93% | CAKI-1 renal 80.9% | A498 renal 66.1% | CCRF-CEM leukemia 89.3% | MOLT-4 leukemia 87.4%

CCOC(=O)c1ccc(NC(=O)Nc2nccs2)cc1
active: SK-MEL-2 melanoma -38.4% | ACHN renal 9.97% | A498 renal 7.68% | CCRF-CEM leukemia -0.276% | MOLT-4 leukemia -2.7%
inactive: EKVX NSCLC 55.5% | SN12C renal 24.7% | UO-31 renal 14.8% | TK-10 renal 31.6% | CAKI-1 renal 22.2%

N=C(N)c1nn(C2OC(CO)C(O)C2O)c2nc[nH]c(=O)c12 (stereo not given)
inactive: UO-31 renal 13.1% | A498 renal 15.4%
active: SK-MEL-2 melanoma -23% | EKVX NSCLC -0.273% | SN12C renal 6.98% | TK-10 renal -9.5% | ACHN renal -5.7% | CAKI-1 renal 1.5% | CCRF-CEM leukemia -0.754% | MOLT-4 leukemia -11.9%

CNc1ccccc1C(N)=O
inactive: SK-MEL-2 melanoma 103% | EKVX NSCLC 98.4% | SN12C renal 94.8% | UO-31 renal 75.5% | TK-10 renal 105% | ACHN renal 97.1% | CAKI-1 renal 81.4% | A498 renal 121% | CCRF-CEM leukemia 102% | MOLT-4 leukemia 117%

COC(=O)c1ccccc1C(=O)c1c(C)cc(C)cc1C
inactive: SK-MEL-2 melanoma 94% | EKVX NSCLC 109% | SN12C renal 99.9% | UO-31 renal 92.9% | TK-10 renal 88.3% | ACHN renal 101% | CAKI-1 renal 96.4% | A498 renal 88.9% | CCRF-CEM leukemia 99.2% | MOLT-4 leukemia 87.9%

COc1ccc2c(ccc[n+]2C)c1
inactive: SK-MEL-2 melanoma 103% | EKVX NSCLC 84.7% | SN12C renal 104% | UO-31 renal 86.5% | TK-10 renal 102% | ACHN renal 98.5% | CAKI-1 renal 96.4% | A498 renal 107% | CCRF-CEM leukemia 98.3% | MOLT-4 leukemia 111%

CCC(C)C1CCC(O)CC1 (stereo not given)
inactive: SK-MEL-2 melanoma 104% | EKVX NSCLC 113% | SN12C renal 108% | UO-31 renal 90.7% | TK-10 renal 103% | ACHN renal 105% | CAKI-1 renal 96.6% | A498 renal 103% | CCRF-CEM leukemia 125% | MOLT-4 leukemia 104%

Cn1c(=O)[nH]c2ccccc2c1=O
inactive: SK-MEL-2 melanoma 111% | EKVX NSCLC 71.6% | SN12C renal 96.4% | UO-31 renal 95.5% | TK-10 renal 94.3% | ACHN renal 105% | CAKI-1 renal 85.3% | A498 renal 129% | CCRF-CEM leukemia 108% | MOLT-4 leukemia 122%

NC(=S)N/N=C/c1ccc(OC(=O)COc2ccc(Cl)cc2)cn1
active: CAKI-1 renal 0.332%
inactive: SK-MEL-2 melanoma 62.8% | EKVX NSCLC 93.6% | SN12C renal 28.2% | UO-31 renal 24.9% | TK-10 renal 74.9% | ACHN renal 12.5% | A498 renal 57.3% | CCRF-CEM leukemia 18.6% | MOLT-4 leukemia 16.5%

S=C(Sc1ccc(Cl)cc1)Sc1ccc(Cl)cc1
inactive: SK-MEL-2 melanoma 90.9% | EKVX NSCLC 49.1% | ACHN renal 70% | A498 renal 70.6%
active: SN12C renal -47.6% | UO-31 renal -59.8% | TK-10 renal -36.3% | CAKI-1 renal -75.6% | CCRF-CEM leukemia -15.8% | MOLT-4 leukemia -25.4%

CC(C)(C)[Si](C)(C)OCC1OC(n2cnc3c(N)ncnc32)CC1OS(C)(=O)=O (stereo not given)
inactive: SK-MEL-2 melanoma 105% | EKVX NSCLC 105% | SN12C renal 101% | UO-31 renal 86.8% | TK-10 renal 99.7% | ACHN renal 114% | CAKI-1 renal 96.2% | A498 renal 67.6% | CCRF-CEM leukemia 101% | MOLT-4 leukemia 105%

C1CCc2onc(-c3noc4c3CCCCC4)c2CC1
inactive: SK-MEL-2 melanoma 120% | EKVX NSCLC 106% | SN12C renal 95.6% | UO-31 renal 91.1% | TK-10 renal 108% | ACHN renal 113% | CAKI-1 renal 95.6% | A498 renal 146% | CCRF-CEM leukemia 99.3% | MOLT-4 leukemia 102%

CCC12OC(COc3ccccc3)CN1CCN2c1ccccc1 (stereo not given)
inactive: SK-MEL-2 melanoma 99.4% [100 µM] | EKVX NSCLC 95.2% [100 µM] | SN12C renal 96.1% [100 µM] | UO-31 renal 75.2% [100 µM] | TK-10 renal 146% [100 µM] | ACHN renal 97.3% [100 µM] | CAKI-1 renal 89% [100 µM] | A498 renal 107% [100 µM] | CCRF-CEM leukemia 101% [100 µM] | MOLT-4 leukemia 94.5% [100 µM]

C/C(=N\O)c1ccccn1
inactive: SK-MEL-2 melanoma 94.9% | EKVX NSCLC 107% | SN12C renal 91.4% | UO-31 renal 88.1% | TK-10 renal 95.8% | ACHN renal 105% | CAKI-1 renal 95.3% | A498 renal 108% | CCRF-CEM leukemia 96.5% | MOLT-4 leukemia 116%

Cc1[nH]n(-c2ccccc2)c(=O)c1C=NC(=S)C(N)=S
inactive: SK-MEL-2 melanoma 109% | EKVX NSCLC 103% | SN12C renal 105% | UO-31 renal 85.2% | TK-10 renal 125% | ACHN renal 100% | CAKI-1 renal 97.2% | A498 renal 93.8% | CCRF-CEM leukemia 94.1% | MOLT-4 leukemia 102%

O=C(Nc1cccc(Cl)c1)c1ccc(Cl)cc1Cl
inactive: SK-MEL-2 melanoma 95.6% | EKVX NSCLC 84.3% | SN12C renal 92.9% | UO-31 renal 82.7% | TK-10 renal 90.1% | ACHN renal 99.7% | CAKI-1 renal 92.2% | A498 renal 87.8% | CCRF-CEM leukemia 89.6% | MOLT-4 leukemia 87.9%

CCCCCCCCCCCCCC/C=C\C(CC(=O)O)C(=O)O (stereo not given)
inactive: SK-MEL-2 melanoma 110% | EKVX NSCLC 140% | SN12C renal 100% | UO-31 renal 95.9% | TK-10 renal 111% | ACHN renal 110% | CAKI-1 renal 129% | A498 renal 95.2% | MOLT-4 leukemia 115%
active: CCRF-CEM leukemia 4.62%

O=S(=O)(O)C(C(I)I)S(=O)(=O)O
inactive: SK-MEL-2 melanoma 109% | EKVX NSCLC 112% | SN12C renal 110% | UO-31 renal 89.6% | TK-10 renal 111% | ACHN renal 114% | CAKI-1 renal 100% | A498 renal 106% | CCRF-CEM leukemia 105% | MOLT-4 leukemia 103%

c1ccc2c(NCCCN3CCN(CCCNc4c5ccccc5nc5ccccc45)CC3)c3ccccc3nc2c1
active: SK-MEL-2 melanoma -76.8% [100 µM] | EKVX NSCLC -48.6% [100 µM] | SN12C renal -35.9% [100 µM] | UO-31 renal -27.6% [100 µM] | TK-10 renal -9.59% [100 µM] | ACHN renal -60.9% [100 µM] | CAKI-1 renal -15.5% [100 µM] | A498 renal -31.9% [100 µM] | CCRF-CEM leukemia -0.0236% [100 µM] | MOLT-4 leukemia -5.28% [100 µM]

COc1cccc(N=CNc2cccc(OC)c2)c1
inactive: SK-MEL-2 melanoma 86.3% | EKVX NSCLC 99.4% | SN12C renal 101% | UO-31 renal 91.1% | TK-10 renal 113% | ACHN renal 86.2% | CAKI-1 renal 87.7% | A498 renal 93.2% | CCRF-CEM leukemia 94.7% | MOLT-4 leukemia 90.9%

C[C@H](CCC[C@H](C)OS(=O)(=O)c1ccccc1)OS(=O)(=O)c1ccccc1
inactive: SK-MEL-2 melanoma 98.8% | EKVX NSCLC 95.2% | SN12C renal 99.3% | UO-31 renal 78.8% | TK-10 renal 103% | ACHN renal 106% | CAKI-1 renal 92.6% | A498 renal 133% | CCRF-CEM leukemia 120% | MOLT-4 leukemia 115%

NC(=S)N/N=C/c1ccc(OC(=O)COc2ccccc2)cn1
active: ACHN renal 8.03% | CAKI-1 renal 3.88%
inactive: SK-MEL-2 melanoma 69.3% | EKVX NSCLC 109% | SN12C renal 34.7% | UO-31 renal 24.5% | TK-10 renal 74.7% | A498 renal 70.5% | CCRF-CEM leukemia 18.9% | MOLT-4 leukemia 22.3%

CCOc1ccc2c(c1)c(C)cc(C)[n+]2CC
inactive: SK-MEL-2 melanoma 97.9% | EKVX NSCLC 35.9% | SN12C renal 64.6% | UO-31 renal 65.9% | TK-10 renal 97% | ACHN renal 94.1% | CAKI-1 renal 86.2% | A498 renal 88.9% | CCRF-CEM leukemia 71.2% | MOLT-4 leukemia 64.6%

Nc1ccc(F)cc1F
inactive: SK-MEL-2 melanoma 101% | EKVX NSCLC 105% | SN12C renal 100% | UO-31 renal 98.4% | TK-10 renal 106% | ACHN renal 102% | CAKI-1 renal 94.7% | A498 renal 107% | CCRF-CEM leukemia 102% | MOLT-4 leukemia 107%

O=c1cc(Cl)nc2ccccn12
inactive: SK-MEL-2 melanoma 110% | EKVX NSCLC 102% | SN12C renal 102% | UO-31 renal 84% | TK-10 renal 105% | ACHN renal 110% | CAKI-1 renal 96.1% | A498 renal 103% | CCRF-CEM leukemia 119% | MOLT-4 leukemia 106%

Nc1ncnc(Nc2ccccc2)n1
inactive: SK-MEL-2 melanoma 103% | EKVX NSCLC 122% | SN12C renal 105% | UO-31 renal 86.5% | TK-10 renal 110% | ACHN renal 113% | CAKI-1 renal 92.7% | A498 renal 128% | CCRF-CEM leukemia 104% | MOLT-4 leukemia 96.2%

O=c1n(CC2CO2)c(=O)n(CC2CO2)n1CC1CO1 (stereo not given)
inactive: SK-MEL-2 melanoma 41.1% | EKVX NSCLC 97.4% | SN12C renal 69.7% | UO-31 renal 51% | TK-10 renal 74.2% | ACHN renal 22.3% | CAKI-1 renal 28.6% | A498 renal 85.2% | CCRF-CEM leukemia 37.5% | MOLT-4 leukemia 19.2%
